Screens: PubChem, National Center for Advancing Translational Sciences (NCATS)
D3 antag: antagonists of human D3 dopamine receptor; max response, negative = inhibition, %; 360,000 compounds, 2.5% hits; P35462; D3R cells, DiscoveRx beta-arrestin luminescence, antagonist mode; active compounds read low; in the data active = max response below about -50%; inconclusive = no clear call, values can overlap the other calls; also: % is scaled to controls: 0 for no effect and ±100 for the full control effect
Target sequence (P35462 whole entry, looked up): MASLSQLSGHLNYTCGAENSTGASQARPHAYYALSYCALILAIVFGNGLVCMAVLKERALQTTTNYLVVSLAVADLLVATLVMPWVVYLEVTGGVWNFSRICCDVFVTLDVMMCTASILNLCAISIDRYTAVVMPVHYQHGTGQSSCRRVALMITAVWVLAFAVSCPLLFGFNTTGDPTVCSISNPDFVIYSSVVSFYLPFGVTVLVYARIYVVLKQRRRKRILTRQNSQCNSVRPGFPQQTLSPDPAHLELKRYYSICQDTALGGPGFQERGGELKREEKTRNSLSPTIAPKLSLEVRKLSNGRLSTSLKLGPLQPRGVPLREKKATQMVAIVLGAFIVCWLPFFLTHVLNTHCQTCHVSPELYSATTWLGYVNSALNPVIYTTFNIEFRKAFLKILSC
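Cells expressing the human receptor were seeded at 1500 cells/well, incubated overnight at 37 degrees C in 5% CO2, then exposed to library compounds with dopamine controls for 90 minutes at 37 degrees C before luminescent detection.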
TGFb SMAD3 inh: blocks TGF-b signaling. HepG2 CAGA-GFP TGF-b/SMAD3 reporter, GFP fluorescence, 18 h; TGF-beta stimulated, 500 pg/mL final. Potency, µM (top dose mostly 46.1 µM), inactives show top-dose activity, negative = inhibition, usual class: inhibitors. 410,000 compounds, 1.2% hits; also: potency is read from the fitted curve at half-maximal effect; % is scaled to controls: 0 for no effect and ±100 for the full control effect; nearly all actives have a fitted effect of over 65% in size
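HEPG2 CAGA-GFP cells (1000/well, DMEM with 1% FBS) were pre-incubated 2 h at 37 degrees C, given compound by pin tool, then stimulated with TGF-beta at 500 pg/mL final for 18 h before per-cell GFP fluorescence imaging.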
HepG2 tox: kills HepG2 cells in TGF-b inhibitor counter-screen; HepG2 CAGA-GFP viability, ATP luminescence, 18 h; Potency, µM (series often up to 46.1 µM), for inactives: top-dose activity change, negative = cytotoxicity, hits mostly cytotoxic; 410,000 compounds, 0.76% hits; AID 588856; also: potency is read from the fitted curve at half-maximal effect
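CellTiter-Glo luminescence gave cytotoxicity after 18 hours at 37 degrees C. The cells were HepG2 CAGA-GFP in 1% FBS DMEM, stimulated with 500 pg/mL TGF-beta after compound addition. %Activity was normalised to no-cell wells (complete cell-killing) and DMSO (no toxicity), and curves were fitted and classified.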
D3 ag: activates the human D3 dopamine receptor; AID 652048; D3R DiscoveRx beta-arrestin cells, luminescence, 90 min; max activation, %; 410,000 compounds, 0.58% hits; in the data active = max activation above about 30%; also: 0% is about no effect
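Agonist-mode cell screen: cells plated at 1500/well and incubated overnight at 37 °C, then exposed to library compounds for 90 min at 37 °C. Detection reagent was added for 30–60 min at room temperature, and luminescence was read.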
ATXN2 expr inh: reduces ATXN2 reporter expression in HEK-293 cells | HEK-293 ATXN2-luciferase reporter, luminescence, 24 h | Potency, µM (top dose mostly 57 µM), for the others: at the highest dose activity change, negative = inhibition, usual class: inhibitors | 360,000 compounds, 0.72% hits; also: potency is read from the fitted curve at half-maximal effect; % is scaled to controls: 0 for no effect and ±100 for the full control effect; nearly all actives have a fitted effect of over 55% in size
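ATXN2-luciferase reporter cells (luciferase flanked by upstream and downstream ATXN2 gene portions) were treated 24 h at 37 °C with compounds at up to 57 uM. SteadyGlo luminescence gave expression; GF-AFC fluorescence gave viability.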
ATXN viability: reduces viability in counter-screen for ATXN expression inhibitors | S2 cells (HEK-293 line with an ATXN2-luciferase reporter) viability, CellTiter-Fluor protease fluorescence, 24 h | Potency, µM (highest dose often 56.7 µM), most hits filed as cytotoxic | 400,000 compounds, 0.49% hits; also: potency is read from the fitted curve at half-maximal effect; nearly all actives have a fitted effect of over 40% in size
Starred values were filed as active, the others as inactive; i = inactive; ? = inconclusive; / = not tested or not shown. An excerpt weighted towards active compounds, which were near 4.7% of everything screened. Unless noted, calls follow the shape of the dose curve; as a rule, active = well fitted curve in the direction sought with a large enough effect; inconclusive = small, poorly fitted or top-dose-only effect, or another doubt; inactive = no such curve, though single readings can be large; an effect the other way counts as inactive or inconclusive.

SMILES	D3 antag	TGFb SMAD3 inh	HepG2 tox	D3 ag	ATXN2 expr inh	ATXN viability
Cc1ccc(S(=O)(=O)N2CCN(C(=O)c3ccco3)CC2)c(C)c1	-6	-3%	2%	0	0%	?
COc1cccc(CN2CCN(CCCc3ccccc3)C(CCO)C2)c1OC (configuration not stated)	-20	-23%	-18%	-21	-13%	i
O=C(NC1CCCCC1)[C@@H]1CC=C[C@@H]2CCN(Cc3ccc(Cl)c(Cl)c3)C(=O)[C@@H]21	/	15%	7%	/	/	/
CC(C)(C)N=Cc1c(O)ccc2oc3c(c12)CCCC3	-9	8%	10%	-7	-21%	i
CC(=O)Nc1ccc2nc(-c3ccncc3)[nH]c2c1	-7	0%	-8%	-7	1%	i
O=C(COC(=O)C1CC(=O)N(C2CCCCC2)C1)c1ccc(F)cc1 (configuration not stated)	-58*	-14%	-9%	-7	-4%	i
Cc1cc2nc3c(=O)[nH]c(=O)nc-3n(C[C@H](O)[C@H](O)[C@H](O)COP(=O)(O)OP(=O)(O)OC[C@H]3O[C@@H](n4cnc5c(N)ncnc54)[C@H](O)[C@@H]3O)c2cc1C	/	/	/	-9	/	/
Cc1ccccc1C(=O)Nc1ccc(C(=O)N2CCCC(N(C)C)c3ccccc32)cc1 (configuration not stated)	/	/	/	/	-20%	?
S=C(NCCCc1cnc[nH]1)NCCCN(Cc1ccc(Cl)cc1)c1ccc(-c2ccccc2)cn1	/	?	-82%	/	/	/
Cc1ccc(N2CCN(C(=O)c3cnn(-c4ccc(F)cc4F)c3C3CCN(C(=O)OC(C)(C)C)CC3)CC2)c(C)c1	/	-7%	-6%	-2	/	/
Cc1c(Cl)cccc1NC(=S)NNc1ncc(C(F)(F)F)cc1Cl	-75*	?	-13%	-75	?	?
O=C(O)c1ccc(NC(=O)c2ccc(Br)c(S(=O)(=O)N3CCCC3)c2)cc1	/	0%	-2%	9	13%	i
CCn1c(C)cc(C(=O)CN2C(=O)c3ccccc3S2(=O)=O)c1C	0	11%	7%	-6	?	i
Cc1ccc(C)c(OCCCNCc2ccccc2)c1	-54*	5%	-17%	-6	/	i
COC(=O)c1ccccc1NC(=O)Cn1cnc2sc(C)c(S(=O)(=O)N3CCC(C)CC3)c2c1=O	/	-21%	-18%	-8	-2%	i
Cc1ccc(Nc2cc(C)nc3nc(C)nn23)cc1	-7	-9%	-12%	3	-5%	i
Cc1cc(N/N=C/c2ccc(O)c(C)c2O)nc(-c2ccccc2O)n1	64	?	11µM*	21	?	16µM*
CCCCCCCC(=O)Nc1ccc(C(=O)N/N=C/c2cccc([N+](=O)[O-])c2)cc1	21	-9%	8%	1	?	7.9µM*
CC(=O)Nc1ccc(Nc2nc3ccccc3nc2NS(=O)(=O)c2ccc(Cl)c([N+](=O)[O-])c2)cc1	-91*	?	-10%	3	-6%	i
C=CCNC(=O)c1ccc(CN2CCC(Cc3ccccc3)CC2)cc1	?	-1%	-32%	-26	-9%	i
Cc1ccc(/C=C2\SC(=S)N(CCCC(=O)Nc3cccnc3)C2=O)cc1	9	-17%	-1%	-3	3.5µM*	?
COCCN1CCN(Cc2nc(C3(c4ccc(C)cc4)CCCC3)no2)CC1	-54*	1%	-5%	-15	4%	i
CCN(CC)c1ccc(NS(=O)(=O)c2ccc(-c3cnc(C4CC4)o3)cc2)c(C)c1	/	?	-22%	-10	?	?
O=C1NC[C@H](CCCCN2C[C@H](Cc3ccc(O)cc3)N(Cc3ccccc3)C(=O)C2=O)N(CCc2ccc(O)cc2)C1=O	-27	/	/	37*	2%	i
CC(=O)C1=C(c2cccc([N+](=O)[O-])c2)N(C(C)=O)n2c(C)nnc2S1	?	11µM*	11µM*	-11	?	?
Clc1cccc(CN2CCc3c([nH]c4ccccc34)C2)c1	-59*	-15%	-19%	-21	?	i
COc1ccc(CN(Cc2ccco2)C(=O)COc2ccc(Cl)cc2C)cc1	/	0%	32%	3	/	/
COc1cccc(CNC(=O)CCCN2C(=O)CCn3nc(-c4cccn4C)cc32)c1	/	2%	-3%	8	-5%	?
CCN1C(Br)=CCc2ccccc21	/	1%	0%	/	/	/
